Measured values as given in PubChem BioAssay (NCATS).
Inconclusive results are not listed. Activity calls are given as the source filed them. The call rests on the fitted dose curve.

Columns and labels:
[1] = Primary qHTS for inhibitors of SARS-S pseudo-typed particle cell entry (AID 1479145); further: nearly all actives have a fitted effect of over 45% in size; on activity change, negative = inhibition: series mostly up to about 57 µM
[2] = Primary qHTS for Huh7 cytotoxicity: counterscreen for inhibitors of MERS-S pseudotyped particle cell entry (AID 1479147)
[3] = Primary qHTS for inhibitors of MERS-S pseudo-typed particle cell entry (AID 1479149); further: nearly all actives have a fitted effect of over 60% in size; on activity change, negative = inhibition: series mostly up to about 57 µM
[4] = Primary qHTS for Vero E6 cytotoxicity: counterscreen for inhibitors of SARS-S pseudo-typed particle cell entry (AID 1479150)
On the % scale 0 is the no-effect control and ±100 the full control effect.

O=C(O)Cc1cccc2ccccc12
inactive: Potency [1] | Potency [2] | Potency [3] | Potency [4]

O=C(O)Cc1cccc(-c2cc(CCCCCCc3ccc(O[C@H]4O[C@H](CO)[C@@H](O)[C@H](O)[C@@H]4O)c(-c4cccc(CC(=O)O)c4)c3)ccc2O[C@H]2O[C@H](CO)[C@@H](O)[C@H](O)[C@@H]2O)c1
inactive: activity change, negative = inhibition [1] -22.9% [at 0.573 µM] | outcome [2] inactive [at 0.573 µM] | outcome [3] inactive [at 0.573 µM] | outcome [4] inactive [at 0.573 µM]

CC(C)COC(=O)c1ccc(N)cc1
inactive: Potency [1] | Potency [2] | Potency [3] | Potency [4]

O=C(O)[C@@H](O)[C@H](O)[C@H](O)[C@@H](O)C(=O)O
inactive: Potency [1] | Potency [2] | Potency [3] | Potency [4]

O=C(O)/C=C(\CC(=O)O)C(=O)O
inactive: Potency [1] | Potency [2] | Potency [3] | Potency [4]

CO/N=C(\C(=O)N[C@@H]1C(=O)N2C(C(=O)O)=C(C[N+]3(C)CCCC3)CS[C@H]12)c1csc(N)n1
inactive: Potency [1] | Potency [2] | Potency [3] | Potency [4]

CCC(Cc1c(I)cc(I)c(N)c1I)C(=O)O (stereo unspecified)
inactive: Potency [1] | Potency [2] | Potency [3] | Potency [4]

N[C@@H](CCC(=O)N[C@@H](CS)C(=O)NCC(=O)O)C(=O)O
inactive: Potency [1] | Potency [2] | Potency [3] | Potency [4]

Nc1ccn(C[C@@H](CO)OCP(=O)(O)O)c(=O)n1
inactive: outcome [1] inactive [at 0.573 µM] | outcome [2] inactive [at 0.573 µM] | outcome [3] inactive [at 0.573 µM] | activity change, negative = cytotoxicity [4] -5.43% [at 0.573 µM]

CCN1CCC[C@H]1CNC(=O)c1cc(S(N)(=O)=O)ccc1OC
inactive: Potency [1] | Potency [2] | Potency [3] | Potency [4]

COc1ccc2cc([C@H](C)C(=O)O)ccc2c1
inactive: Potency [1] | Potency [2] | Potency [3] | Potency [4]

NC(N)=NCCN1CCCCCCC1
inactive: outcome [1] inactive [at 0.573 µM] | outcome [2] inactive [at 0.573 µM] | outcome [3] inactive [at 0.573 µM] | activity change, negative = cytotoxicity [4] 3.58% [at 0.573 µM]

CC(C)CN(C[C@@H](O)[C@H](Cc1ccccc1)NC(=O)O[C@H]1CO[C@H]2OCC[C@H]21)S(=O)(=O)c1ccc(N)cc1
inactive: Potency [1] | Potency [2] | Potency [3] | Potency [4]

COc1ccc(C(=O)CC(=O)c2ccc(C(C)(C)C)cc2)cc1
inactive: Potency [1] | Potency [2] | Potency [3] | Potency [4]

CCO[C@H](Cc1ccc(OCCc2ccc(OS(C)(=O)=O)cc2)cc1)C(=O)O
inactive: Potency [1] | Potency [2] | Potency [3] | Potency [4]

NC(=O)c1cc[n+](CC2=C(C(=O)[O-])N3C(=O)[C@@H](NC(=O)Cc4cccs4)[C@H]3SC2)cc1
inactive: Potency [1] | Potency [2] | Potency [3] | Potency [4]

O=C(N[C@H](CO)[C@H](O)c1ccc([N+](=O)[O-])cc1)C(Cl)Cl
inactive: Potency [1] | Potency [2] | Potency [3] | Potency [4]

CC1(C)O[C@@H]2C[C@H]3[C@@H]4C[C@H](F)C5=CC(=O)C=C[C@]5(C)[C@@]4(F)[C@@H](O)C[C@]3(C)[C@]2(C(=O)CO)O1
inactive: Potency [1] | Potency [2] | Potency [3] | Potency [4]

CCN(CC)C(=O)/C(C#N)=C/c1cc(O)c(O)c([N+](=O)[O-])c1
inactive: Potency [1] | Potency [2] | Potency [3] | Potency [4]

CCOC(=O)Oc1ccc(CCNC(=O)[C@H](CCSC)NC(C)=O)cc1OC(=O)OCC
inactive: Potency [1] | Potency [2] | Potency [3] | Potency [4]

CC(CCc1ccccc1)NCC(O)c1ccc(O)c(C(N)=O)c1 (stereo unspecified)
inactive: Potency [1] | Potency [2] | Potency [3] | Potency [4]

Nc1ccc(S(N)(=O)=O)cc1
inactive: Potency [1] | Potency [2] | Potency [3] | Potency [4]

Cc1cc(NS(=O)(=O)c2ccc(N)cc2)no1
inactive: Potency [1] | Potency [2] | Potency [3] | Potency [4]

COc1ccccc1OCC(O)CO (stereo unspecified)
inactive: Potency [1] | Potency [2] | Potency [3] | Potency [4]
